# Reference: the supplement of paper PMC6897291
# Legend:
# [1] = test system: U-2932; experiment: growth inhibition by drug alone (1 - RLU/untreated control) (fraction); higher = stronger inhibition; conditions: 177Lu-lilotomab satetraxetan 0 ug/ml
# Method in brief: (§1)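 Growth inhibition was calculated from RealTime-Glo RLU against untreated no-drug wells. Values equal 1 − RLU/mean of 48 untreated no-drug wells per plate, read daily from day 3 after 1 h at 37°C. RIVA and U-2932 cells, with or without 18 h pretreatment by a radiolabelled anti-CD37 antibody conjugate (~600 MBq/mg; 0.5 µg/ml RIVA, 1 µg/ml U-2932), were washed and plated at 3,000 cells/well on compound-printed plates at 10/100 nM (RIVA) or 10/1,000 nM (U-2932).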
# [2] = test system: RIVA; experiment: as above; conditions: 177Lu-lilotomab satetraxetan 0 ug/ml
# Method in brief: as §1
# [3] = test system: U-2932; experiment: growth inhibition by drug plus 177Lu-lilotomab satetraxetan (1 - RLU/untreated control) (fraction); higher = stronger inhibition; conditions: 177Lu-lilotomab satetraxetan 1 ug/ml
# Method in brief: as §1
# [4] = test system: RIVA; experiment: as above; conditions: 177Lu-lilotomab satetraxetan 0.5 ug/ml
# Method in brief: as §1
Structure (SMILES),"growth inhibition by drug alone ([1]; 10 nM, time (day): 3)","growth inhibition by drug alone ([1]; 10 nM, time (day): 4)","growth inhibition by drug alone ([1]; 10 nM, time (day): 5)","growth inhibition by drug alone ([1]; 10 nM, time (day): 6)","growth inhibition by drug alone ([1]; 1000 nM, time (day): 3)","growth inhibition by drug alone ([1]; 1000 nM, time (day): 4)","growth inhibition by drug alone ([1]; 1000 nM, time (day): 5)","growth inhibition by drug alone ([1]; 1000 nM, time (day): 6)","growth inhibition by drug alone ([2]; 10 nM, time (day): 3)","growth inhibition by drug alone ([2]; 10 nM, time (day): 4)","growth inhibition by drug alone ([2]; 10 nM, time (day): 5)","growth inhibition by drug alone ([2]; 10 nM, time (day): 6)","growth inhibition by drug alone ([2]; 100 nM, time (day): 3)","growth inhibition by drug alone ([2]; 100 nM, time (day): 4)","growth inhibition by drug alone ([2]; 100 nM, time (day): 5)","growth inhibition by drug alone ([2]; 100 nM, time (day): 6)","growth inhibition by drug plus 177Lu-lilotomab satetraxetan ([3]; 10 nM, time (day): 3)","growth inhibition by drug plus 177Lu-lilotomab satetraxetan ([3]; 10 nM, time (day): 4)","growth inhibition by drug plus 177Lu-lilotomab satetraxetan ([3]; 10 nM, time (day): 5)","growth inhibition by drug plus 177Lu-lilotomab satetraxetan ([3]; 10 nM, time (day): 6)","growth inhibition by drug plus 177Lu-lilotomab satetraxetan ([3]; 1000 nM, time (day): 3)","growth inhibition by drug plus 177Lu-lilotomab satetraxetan ([3]; 1000 nM, time (day): 4)","growth inhibition by drug plus 177Lu-lilotomab satetraxetan ([3]; 1000 nM, time (day): 5)","growth inhibition by drug plus 177Lu-lilotomab satetraxetan ([3]; 1000 nM, time (day): 6)","growth inhibition by drug plus 177Lu-lilotomab satetraxetan ([4]; 10 nM, time (day): 3)","growth inhibition by drug plus 177Lu-lilotomab satetraxetan ([4]; 10 nM, time (day): 4)","growth inhibition by drug plus 177Lu-lilotomab satetraxetan ([4]; 10 nM, time (day): 5)","growth inhibition by drug plus 177Lu-lilotomab satetraxetan ([4]; 10 nM, time (day): 6)","growth inhibition by drug plus 177Lu-lilotomab satetraxetan ([4]; 100 nM, time (day): 3)","growth inhibition by drug plus 177Lu-lilotomab satetraxetan ([4]; 100 nM, time (day): 4)","growth inhibition by drug plus 177Lu-lilotomab satetraxetan ([4]; 100 nM, time (day): 5)","growth inhibition by drug plus 177Lu-lilotomab satetraxetan ([4]; 100 nM, time (day): 6)"
CCOc1ccn(-c2ccc(F)cc2)c(=O)c1C(=O)Nc1ccc(Oc2ccnc(N)c2Cl)c(F)c1,0.143,0.12,-0.0713,-0.014,0.036,0.0178,-0.127,-0.209,0.0958,0.084,0.0356,-0.0223,-0.0283,0.013,-0.000157,-0.0616,0.12,0.152,0.188,0.258,0.0517,0.106,0.162,0.259,0.626,0.638,0.657,0.657,0.445,0.512,0.523,0.514
Nc1nc(OCc2cc(Br)cs2)c2[nH]cnc2n1 [Lomeguatrib],-0.115,-0.036,-0.163,-0.244,-0.0214,-0.011,-0.105,-0.195,-0.0122,-0.0435,-0.118,-0.367,-0.0285,-0.0397,-0.0789,-0.154,0.00798,0.0431,0.0314,0.114,-0.0706,0.00418,0.025,0.00957,0.437,0.531,0.544,0.548,0.404,0.479,0.488,0.463
Nc1nc(N)c(N=O)c(OCC2CCCCC2)n1,-0.102,-0.0718,-0.059,0.0483,-0.102,-0.0762,-0.0902,-0.132,-0.226,-0.243,-0.283,-0.504,-0.331,-0.36,-0.322,-0.473,-0.0542,-0.0355,-0.000656,0.134,-0.0976,-0.0168,0.00555,0.0733,0.229,0.419,0.456,0.476,0.322,0.426,0.43,0.399
COc1ccc2c3n(c(=NC(=O)c4cccnc4)nc2c1OC)CCN3,0.1,0.0853,-0.0391,-0.132,0.165,0.128,0.0515,0.0321,0.159,0.0605,-0.0752,-0.345,0.0975,0.0435,0.0156,-0.048,0.021,0.066,0.0894,0.178,0.192,0.175,0.166,0.278,0.429,0.534,0.559,0.569,0.482,0.53,0.551,0.551
Cc1cnc(-c2cnc(NCCNc3ccc(C#N)cn3)nc2-c2ccc(Cl)cc2Cl)[nH]1,0.154,0.101,0.0269,-0.034,0.119,0.0751,-0.139,-0.197,0.0622,0.0911,0.0352,-0.132,-0.000657,0.0178,-0.0435,-0.16,0.0605,0.123,0.113,0.204,0.0116,0.0464,0.0105,0.0661,0.532,0.598,0.613,0.613,0.455,0.536,0.536,0.541
O=C(NC1CCNCC1)c1n[nH]cc1NC(=O)c1c(Cl)cccc1Cl,0.0998,0.0607,0.0482,0.00372,0.953,0.964,0.972,0.975,0.0833,0.0499,0.00549,-0.171,-0.131,-0.1,-0.185,-0.425,0.0507,0.0657,0.0758,0.0972,0.947,0.964,0.971,0.977,0.495,0.577,0.593,0.579,0.503,0.57,0.566,0.533
N#CC1(c2ccc(NC(=O)c3cccnc3NCc3ccncc3)cc2)CCCC1 [Apatinib (YN968D1)],0.0813,0.0775,0.0186,-0.0775,-0.000689,0.0222,-0.108,-0.279,-0.0437,0.0236,-0.0386,-0.253,-0.0842,-0.0337,-0.084,-0.223,0.0626,0.101,0.109,0.137,-0.0473,0.0612,0.0296,0.0686,0.491,0.579,0.593,0.615,0.497,0.559,0.555,0.524
